# Shown is part of a subset that was picked to be rich in hits.
# LmPK inh = blocks Leishmania mexicana pyruvate kinase activity | Q27686 | purified LmPK, Kinase-Glo ATP luminescence, 1 h | Potency, µM (series often up to 57.5 µM), inactives show at the highest dose activity change, negative = inhibition, most hits filed as inhibitors | 290,000 tested, 0.37% active | AID 1721; further: potency means the concentration at half of the fitted maximal effect; on the % scale 0 is the no-effect control and ±100 the full control effect
#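 Screened at intermediate enzyme activity to detect both inhibitors and activators: LmPK at 0.1 nM, with a 0.5 nM enzyme column as activation reference. PEP 0.5 mM, ADP 0.1 mM; ATP detected by luminescence after 1 h.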
# Giardia FBPA inh = blocks Giardia fructose-bisphosphate aldolase activity | A8B2U2 | purified Giardia FBPA | Potency, µM (top dose mostly 59.6 µM), without a hit: top-dose activity, negative = inhibition, usual class: inhibitors | 290,000 tested, 0.71% active | AID 2451; further: potency means the concentration at half of the fitted maximal effect; on the % scale 0 is the no-effect control and ±100 the full control effect; nearly all actives have a fitted effect of over 55% in size
# Target sequence (A8B2U2 whole entry, looked up): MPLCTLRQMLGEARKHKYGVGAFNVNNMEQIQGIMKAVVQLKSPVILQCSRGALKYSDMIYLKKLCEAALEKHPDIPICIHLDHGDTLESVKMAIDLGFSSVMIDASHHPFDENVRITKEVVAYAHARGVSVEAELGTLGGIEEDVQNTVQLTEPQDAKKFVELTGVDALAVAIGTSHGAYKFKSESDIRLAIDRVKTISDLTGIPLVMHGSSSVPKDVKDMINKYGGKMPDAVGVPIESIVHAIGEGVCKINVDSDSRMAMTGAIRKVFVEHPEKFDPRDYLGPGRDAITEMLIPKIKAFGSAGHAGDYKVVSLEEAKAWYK
#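 40 nM FBPA preincubated 10 min at RT with compound (up to 57.5 uM final), then substrate plus GAPDH/TPI/NAD/arsenate coupling and diaphorase/resazurin added. Fluorescence read after 20 min at RT, 525/598 nm.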
# RE007 growth inh = less growth of the S. pombe RE007 Vpr strain | S. pombe RE007 Vpr strain, BacTiter-Glo ATP luminescence, 24 h | Potency, µM (titrated, usually from 92.2 µM), for the others: top-dose activity change, negative = less growth, actives largely listed as inhibitors | 360,000 tested, 0.21% active; active means well fitted falling curve with a large enough effect; inconclusive means small, poorly fitted or top-dose-only effect; inactive means no such curve, though single readings can be large or run the other way; further: potency means the concentration at half of the fitted maximal effect; on the % scale 0 is the no-effect control and ±100 the full control effect; nearly all actives have a fitted effect of over 50% in size
#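 Fission yeast RE007 carrying one integrated HIV-1 vpr copy, seeded at OD 0.01 in PMG+AL medium with 23 nL pinned compound. Grown 24 h at 30 degrees; viability read by BacTiter-Glo luminescence after 5 min.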
# Tb PYK inh = blocks Trypanosoma brucei pyruvate kinase; TbPYK enzyme, Kinase-Glo Plus ATP luminescence, 45 min; Potency, µM (titrated, usually from 76.8 µM), for inactives: top-dose activity, negative = inhibition, most hits filed as inhibitors; 410,000 tested, 0.12% active; AID 624173; further: potency means the concentration at half of the fitted maximal effect; on the % scale 0 is the no-effect control and ±100 the full control effect; nearly all actives have a fitted effect of over 50% in size
#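 Readout: single end-point luminescence (Kinase-Glo Plus, 10 min). Reaction conditions were TbPYK/substrate plus 130 uM ADP, 45 min at RT, pH 7.2 TEA buffer. No-enzyme wells served as controls, and data were normalized before concentration-response fitting.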
# CHX counter = counter-screen hit for Shiga toxin inhibitors, cycloheximide; max response, %; cell reporter, cycloheximide protein synthesis inhibition counterscreen; 300,000 tested, 12% active; AID 2314; in the data active means max response mostly above about 13%, no sharp cut-off; inactive means mostly below about 14%; further: read at 38.3 µM for the half of the compounds with a filed dose; 0% is about no effect
# Shiga inhibitor = blocks Shiga toxin action in Vero cells | 290,000 tested, 9.2% active | Vero cells, Shiga toxin protein synthesis inhibition reporter | inhibition, % at 38.7 µM; in the data active means inhibition mostly above about 28%, no sharp cut-off; inactive means mostly below about 43%; further: 0% is about no effect
# An asterisk follows results filed as active; ? = inconclusive; / = no result given; + = active, no number; [ ] = dose if it differs, or a comment. Unless noted, the call rests on the fitted dose curve; in most records, active means well fitted curve in the direction sought with a large enough effect; inconclusive means small, poorly fitted or top-dose-only effect, or another doubt; inactive means no such curve, though single readings can be large; an effect the other way counts as inactive or inconclusive.
SMILES,LmPK inh,Giardia FBPA inh,RE007 growth inh,Tb PYK inh,CHX counter,Shiga inhibitor
CCCCCCNC(=O)N[C@@H](Cc1ccc(O)cc1)C(=O)NCCC[C@H]1CN2C(=NC[C@H]2C)N1CC1CCC1,1%,4%,-21%,-4%,11,40*
CCc1ccc(CN(Cc2ccco2)C(=O)c2ccc(OC)cc2)cc1,/,/,/,1%,/,/
CC(C)Oc1ccc(CNC(=O)C2CCN(c3nc4ccccc4nc3C(F)(F)F)CC2)cc1,/,/,/,-7%,/,/
CCOc1ccccc1C1CC(=O)Oc2c1c(=O)n(C)c1ccccc21 (centres undefined),/,/,/,-2%,/,/
COc1ccc(-c2csc(Nc3ccc(S(N)(=O)=O)cc3)n2)cc1,7%,0%,-3%[3.69 µM],/,7,14
Cc1ccc(C(=O)NNC(=O)c2ccco2)cc1,-2%,3%,-9%,-9%,39*,+
CNC(=O)c1[nH]nc2c1CCc1cc(OC)ccc1-2,-9%,-24%,-6%,2%,57*,87*
CCSc1nnc(NC(=O)c2nc(S(=O)(=O)Cc3ccc(F)cc3)ncc2Cl)s1,-10%,/,4%,1%,50*,75*
CCc1nc(SCC(=O)c2ccc(C)c(C)c2)n[nH]1,2%,?,14%,-20%,12,70*
Cc1cc(O)c(C(c2ccc(F)cc2)N2CCN(c3ccccc3)CC2)c(=O)n1Cc1ccco1 (centres undefined),/,/,/,-9%,/,/
Cc1cccc(-c2noc(-c3cc4ccccc4oc3=O)n2)c1,-21%,3%,0%,0%,29*,85*
COc1ccc(-c2nnc(SCC(=O)c3ccc(O)cc3O)o2)cc1,-4%,9%,-6%,0%,7,33*
O=C(COC(=O)CCNS(=O)(=O)c1ccccc1)Nc1ccc(OC(F)F)cc1,/,/,-9%,-6%,/,/
Cc1cc(C(=O)NN=C2CCCCCC2)c(C)o1,1%,-1%,-2%,6%,25*,52*
OCCCCNCc1ccc(OCc2ccccc2Cl)cc1,-1%,0%,5%,-2%,25*,26
Cc1ccc(C)c(N2CCN(C(=O)CCn3c(=O)[nH]c4ccccc4c3=O)CC2)c1,/,/,/,2%,/,/
O=C(CCN1C(=O)C2C3C=CC(C4CC34)C2C1=O)Oc1cccc2cccnc12 (centres undefined),1%,?,14µM*,-11%,-2,-27
CC1(C)CC(=O)C(C(N)=NC(=O)c2ccc([N+](=O)[O-])cc2)=C(O)C1,-5%,7%,-10%,3%,18*,62
CCN=c1scc(C)n1/N=C/c1cc(Br)c(O)c(OC)c1,-9%,?,-17%,-5%,14*,37
O=c1[nH]c(N/N=C\c2ccc3c(c2)OCO3)nc2ccccc12,-24%,-9%,7%,-9%,53*,54*
CC(C)CC(NC(=O)C1CCC(C)CC1)C(=O)Nc1ccccn1 (centres undefined),-14%,3%,-1%,0%,27*,131*
Cc1ccc(-n2c(SCC(=O)N3CCOCC3)nnc2-c2cccnc2)cc1,-9%,0%,0%,-2%,24*,56*
C/C=C\C1=C(CO)C(=O)C2O[C@]2(CC=C(C)C)C1=O (some centres undefined),/,-22%[12.9 µM],/,/,/,/
CCOc1ccc(CCNC(=O)Cn2c(-c3cccs3)cc3ccccc32)cc1,/,/,/,3%,/,/
COc1cc(NC(=O)N2c3ccccc3Sc3ccccc32)cc(OC)c1,/,/,/,4%,/,/
SMILES,LmPK inh,Giardia FBPA inh,RE007 growth inh,Tb PYK inh,CHX counter,Shiga inhibitor
Cc1ccc(NC(=S)NNC(=O)c2nnn(-c3ccccc3)c2C)cc1,1%,?,-11%,?,37*,59*
CCS(=O)(=O)Nc1cccc(-c2nc3cccnc3s2)c1C,5%,7%,0%,5%,30*,73*
O=c1oc(-c2ccco2)nc2ccccc12,-12%,-2%,-19%,4%,10,-10
O=C(N/N=C/C=C\c1ccco1)c1cccnc1,4%,-25%,2%,-11%,11,-3
N/C(=N\OC(=O)Cc1cccc2ccccc12)c1ccccn1,0%,3%,4%,-1%,49*,161*
c1ccc(Cn2nnc(-c3ccccc3)n2)cc1,3%,2%,-25%,7%,35*,94*
O=C(Nc1nc(-c2cccs2)cs1)c1ccco1,0%,-10%,?,-11%,37*,91*
O=C(Nc1ccc(N2CCCCC2)cc1)c1ccccn1,7.9µM*,-2%,?,?,-8,-21
CCOC(=O)Nc1ccc(C(N)=O)cc1,-6%,4%,-3%,-4%,6,12
CCN(CC)c1ccc(/C=N/NC(=O)c2ccoc2C)c(O)c1,-5%,6%,-19%,-3%,27*,93*
Cc1ccc2nc(-c3cc(NC(=O)COc4ccc(C)c(C)c4)ccc3Cl)oc2c1,/,/,/,1%,/,/
CC(C)C[C@H](NC(=O)[C@H](CC(C)C)NC(=O)[C@H](Cc1ccccc1)NC(=O)[C@@H](N)CO)C(=O)N[C@@H](CCCN=C(N)N)C(=O)N[C@@H](CC(N)=O)C(=O)O,/,11%,/,/,-2,-6
CC(=O)Nc1sc(N/N=C\c2ccccc2F)nc1-c1cccs1,0%,-5%,-18%,-5%,38*,62*
CCc1ccc(Oc2cc(C)nc(N)n2)cc1,-2%,-2%,-6%,6%,26*,65*
CCOC(=O)Cc1csc(NC(=O)/C=C/c2ccc(OC)cc2)n1,1%,-9%,-22%,-2%,37*,115*
CC(=O)OC[C@@H]1O[C@@H](O/N=C2/C[C@@H](O)[C@@H](O)[C@@H]3[C@@H]4C(=O)N(Cc5ccccc5)C(=O)[C@H]4CC[C@H]23)[C@H](OC(C)=O)[C@H](OC(C)=O)[C@@H]1OC(C)=O,/,-1%[12.9 µM],/,/,/,/
C=CCc1c(C)nc2nc(SCC(=O)Nc3ccc(OCC)cc3)nn2c1C,/,/,/,1%,/,/
CCN1C(=S)SC(=O)C1=C1C=C(C)N(Cc2ccco2)C(C)=C1,1%,-18%,-5%,3%,55*,96*
CCCCCCCC#Cc1ccccc1/C=N/S(=O)C(C)(C)C (centres undefined),/,0%[12.9 µM],/,/,/,/
COc1ccc(NC(=O)CCC(=O)c2cccs2)c(OC)c1,0%,/,7%,7%,31*,77*
COCC(C)NC(=O)c1cc(-c2ccc(O)cc2)on1 (centres undefined),4%,7%,6%,-4%,36*,57
O=C(N[C@@H](Cc1ccccc1)C(=O)Nc1ccc(F)cc1)C1CCNCC1,0%,/,6%,10%,-2,-7
Cc1csc(NC(=O)CCc2nc3ccccc3s2)n1,5%,-13%,18%,-7%,24*,37
Cc1ccc(OCC(=O)c2cc(C)c(C)cc2C)c([N+](=O)[O-])n1,4%,-18%,-9%,-9%,2,19
OC(CN1CCNCC1)Cn1c2ccc(Br)cc2c2cc(Br)ccc21 (centres undefined),/,-16%,/,/,/,/
CC1CCCN(C(=O)CSc2nnc(-c3ccc(O)cc3)o2)C1 (centres undefined),-14%,1%,-16%,-1%,-1,28
Cc1nonc1C(=O)N/N=C/c1ccncc1,16µM*,-1%,-6%,4%,29*,51*

# High-throughput results from PubChem BioAssay.
